Data taken from ChEMBL document CHEMBL3988442, “University of Dundee, Small-Polar-MMV Screening Library” (2021).
Out of some 67,000 compounds screened, about 300 (0.45%) showed an effect of 50% or more. The list comes from a sample in which strong results are over-represented; it also holds similar structures and randomly drawn compounds.

target: Polyketide synthase Pks13 (Mycobacterium tuberculosis (strain ATCC 25618 / H37Rv)) (UniProt I6X8D2); assay: Mycobacterium tuberculosis Polyketide synthase 13 Thioesterase (PKS13); assay type: functional; set-up: scale not given: in the data most compounds retested in dose-response had high values; conditions: 30 µM
Sequence (I6X8D2 whole entry): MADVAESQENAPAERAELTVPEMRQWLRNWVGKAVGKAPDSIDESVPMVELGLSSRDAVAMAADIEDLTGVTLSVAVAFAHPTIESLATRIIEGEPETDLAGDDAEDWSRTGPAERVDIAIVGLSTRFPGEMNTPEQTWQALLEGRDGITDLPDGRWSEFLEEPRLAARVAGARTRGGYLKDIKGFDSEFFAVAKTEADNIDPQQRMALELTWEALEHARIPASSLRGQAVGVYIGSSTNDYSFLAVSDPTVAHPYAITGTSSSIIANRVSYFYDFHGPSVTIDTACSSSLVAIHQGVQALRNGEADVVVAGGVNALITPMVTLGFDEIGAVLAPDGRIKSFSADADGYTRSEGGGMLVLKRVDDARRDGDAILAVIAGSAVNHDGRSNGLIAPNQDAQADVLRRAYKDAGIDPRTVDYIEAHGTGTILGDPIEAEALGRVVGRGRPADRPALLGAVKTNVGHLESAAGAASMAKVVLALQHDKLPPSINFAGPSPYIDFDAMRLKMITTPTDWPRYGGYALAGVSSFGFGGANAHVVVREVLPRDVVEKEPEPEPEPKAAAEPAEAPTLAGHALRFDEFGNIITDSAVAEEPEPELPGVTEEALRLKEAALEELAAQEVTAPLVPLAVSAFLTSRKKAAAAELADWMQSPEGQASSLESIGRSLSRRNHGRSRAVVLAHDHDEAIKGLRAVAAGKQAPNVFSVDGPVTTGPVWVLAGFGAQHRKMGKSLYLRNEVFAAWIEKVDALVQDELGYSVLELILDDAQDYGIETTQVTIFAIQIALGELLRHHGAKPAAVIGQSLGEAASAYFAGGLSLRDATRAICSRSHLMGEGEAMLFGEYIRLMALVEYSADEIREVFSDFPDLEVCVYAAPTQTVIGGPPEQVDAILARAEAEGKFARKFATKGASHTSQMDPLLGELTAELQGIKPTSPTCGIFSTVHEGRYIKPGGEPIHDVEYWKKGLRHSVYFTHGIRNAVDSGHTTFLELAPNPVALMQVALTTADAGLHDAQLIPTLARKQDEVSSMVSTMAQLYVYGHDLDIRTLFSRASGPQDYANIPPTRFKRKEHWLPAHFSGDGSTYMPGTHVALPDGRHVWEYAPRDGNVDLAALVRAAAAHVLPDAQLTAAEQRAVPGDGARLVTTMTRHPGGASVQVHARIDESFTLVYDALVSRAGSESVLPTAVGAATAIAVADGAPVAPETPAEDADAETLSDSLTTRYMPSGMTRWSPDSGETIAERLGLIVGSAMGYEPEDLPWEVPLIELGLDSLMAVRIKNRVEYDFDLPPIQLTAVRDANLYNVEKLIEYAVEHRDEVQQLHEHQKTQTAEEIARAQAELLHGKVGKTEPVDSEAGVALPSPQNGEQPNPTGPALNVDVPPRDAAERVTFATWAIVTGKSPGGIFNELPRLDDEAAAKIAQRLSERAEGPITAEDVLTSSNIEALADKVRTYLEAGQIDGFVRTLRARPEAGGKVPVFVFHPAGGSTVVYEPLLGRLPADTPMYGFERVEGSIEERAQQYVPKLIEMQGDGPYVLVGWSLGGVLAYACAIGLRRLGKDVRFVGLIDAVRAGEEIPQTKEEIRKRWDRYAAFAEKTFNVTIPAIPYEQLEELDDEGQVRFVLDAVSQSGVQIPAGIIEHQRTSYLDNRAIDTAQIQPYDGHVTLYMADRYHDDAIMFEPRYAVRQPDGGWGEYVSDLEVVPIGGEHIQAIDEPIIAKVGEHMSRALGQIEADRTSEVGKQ

Row | Compound | Percent Effect [%]
1 | CC1=N[C@@]2(CC[C@@H]3CN(CC(=O)N(C)C)C[C@@H]32)C(=O)N1CC(C)C | -5.03
2 | c1ccc(OCC2C[C@@H]3[C@@H](C2)OCCN3CC2CCOCC2)nc1 (some centres undefined) | -0.0246
3 | CN(C)c1ccc(C(=O)N2CCN(C(=O)N3CCCCC3)CC2)nn1 | 65.3
4 | COc1ncccc1NC(=O)NC(C)c1nncn1C (centres undefined) | -5.35
5 | CNC(=O)c1cc2c(nc1NCC1CC1)CCNCC2 | 81.7
6 | CN(C)CCNC(=O)[C@H]1C[C@H]2CN(c3ncccn3)C[C@H]2N1C | -18.5
7 | COc1ncccc1CN1C[C@H]2C[C@@H](C(=O)NCC3CC3)N(C)[C@H]2C1 | -7.18
8 | CCCOC(C)Cn1ccc2[nH]c(=O)c(C#N)cc2c1=O (centres undefined) | 89.3
9 | Cc1nnc([C@@H]2CC[C@@H]3[C@@H](CCN3S(=O)(=O)c3cccnc3)O2)o1 | -18.5
10 | O=S1(=O)C[C@@H]2[C@H](C1)N(Cc1cc(Cl)cc(Cl)c1)CCN2CC1CC1 | -18.6
11 | Cn1cncc1CN1C[C@@H]2OCCN(c3ncccn3)[C@@H]2C1 | -16.4
12 | O=C(O)C1c2nc[nH]c2CCN1Cc1ccc(-c2ccccc2)s1 (centres undefined) | -9.34
13 | c1ccc(CO[C@@H]2C[C@H]3CN(c4ncccn4)CCN3C2)nc1 | -22
14 | CC(C)(C)C(=O)N1CCC(n2nc(-c3ccco3)ccc2=O)CC1 | 125
15 | COCCNC(=O)c1cn(C(C)(C)C)c2ncccc12 | -9.36
16 | Cc1cnc(N2CCN(C)CC2)nc1-c1ccnn1C | 4.24
17 | Cc1nc(C)n(C2CCCN(C(=O)c3nc(C)n4ccccc34)C2)n1 (centres undefined) | 93.6
18 | CN(Cc1noc(C(C)(C)C)n1)Cc1ccccc1N1CCCCC1 | 1.5
19 | Cn1c(Cn2ncc(N3CCCC3)cc2=O)nc2ccccc21 | -18.2
20 | COCc1noc(-c2ccc(N(C)Cc3cc(C)no3)nc2)n1 | -8.23
21 | Cn1ccnc1CN1CCN(Cc2ccncc2)[C@@H]2CS(=O)(=O)C[C@@H]21 | -14
22 | CCCc1ccc(CN2C[C@H]3C(=O)N(CC4CC4)C[C@@]3(C(=O)O)C2)o1 | -6.91

Row | Compound | Percent Effect [%]
23 | CCS(=O)(=O)NC[C@]12COC[C@H]1CN(Cc1cccc(OC)c1)C2 | -39.6
24 | CC(=O)NCC(=O)N1C[C@H](OCc2cccnc2)[C@H]2COC[C@H]21 | -10.5
25 | CCOCC1CCCN(C(=O)NCc2ccc(-c3ccn[nH]3)cc2)C1 (centres undefined) | 56.4
26 | CNCc1nc(-c2ccc3c(c2)OCO3)c[nH]1 | 0.694
27 | O=C(NC[C@H]1C[C@@H]2CN(C(=O)c3ccno3)C[C@@H]2O1)C1CCC1 | -26.6
28 | Cc1cc(C)cc(CN2C[C@@H]3OCCN(S(=O)(=O)N(C)C)[C@@H]3C2)c1 | -14.4
29 | CS(=O)(=O)c1ccc(-c2nc(C(=O)N3CCCC3)n3ccccc23)cc1 | 74.1
30 | COc1ccc(CNC[C@@]2(COc3cccnc3)C[C@@H](O)[C@@H](O)C2)cc1 | 0.869
31 | COCC(=O)NC[C@H]1C[C@@H]2CCN1C[C@@H]2CN1CCc2ccccc2C1 | -21.5
32 | Cc1cccc(CN2C(=O)C[C@H]3[C@@H]2CCN3Cc2ccco2)n1 | -23.1
33 | CC1(C)O[C@@](C)([C@H]2CC3(CCN(c4cnccn4)CC3)CO2)CC[C@@H]1O | -3.99
34 | CN1CCCC1c1cccc(Cc2ccccc2F)n1 (centres undefined) | -56.2
35 | CN(C)C(=O)c1cc2c(nc1NCC1CC1)CCN(CC1CC1)CC2 | -12.7
36 | CN(C)CCO[C@H]1CN(C(=O)c2cscn2)[C@@H]2COC[C@H]12 | 4.36
37 | CC(C)c1n[nH]c(C(=O)Nc2cc[nH]n2)c1Br | -20
38 | CO[C@@H]1CCN(c2ncc(F)cn2)[C@@H]2CN(CC3CC3)C[C@@H]21 | -32.1
39 | CNC(=O)COc1ccc(CNc2cncc(-n3cccn3)n2)cc1 | 70.7
40 | CC(C)N(CCC#N)C(=O)c1cnc(-c2ccc3c(c2)OCO3)s1 | 46.5
41 | COc1ncccc1CN1C[C@H]2CCN(C(C)C)C[C@H]2C1 | 8.32
42 | c1ccc(CN2CCO[C@H]3[C@H](OCCN4CCCC4)CC[C@@H]32)nc1 | -5.53
43 | CCc1nc(Cn2c(=O)c3c(C(F)(F)F)cc(C)nc3n2C)no1 | 9.67
44 | COc1cc(N2C[C@H]3CCC[C@@H](CN(C)C4CC4)[C@H]3C2)ncn1 | -5.89

Row | Compound | Percent Effect [%]
45 | Cc1ccnc(OC[C@]23COC[C@H]2CN(C(=O)c2ccnn2C)C3)n1 | -7.96
46 | C/C(NC(=O)c1ccccn1)=C1\C(=O)C[C@@H]2[C@H]1C2(C)C | 37.5
47 | CCCNC(=O)c1nc2c(o1)CN(C(=O)CN(C)C)C2 | -38.7
48 | NC(=O)N1CC[C@@H]2O[C@H](COCC(=O)N3CCCC3)CC[C@@H]21 | 9.98
49 | CN1CCC(c2cc(C(F)(F)F)n3ccnc3n2)CC1 | -20.7
50 | Cc1cc(CNC(=O)c2cnoc2C)c(C)o1 | 10.7
51 | N#Cc1c(N2CCCN(C3CCOCC3)CC2)nc2ccccn12 | 95.8
52 | CSCCCN1C[C@H]2CC[C@@H]1CN(Cc1[nH]cnc1C)C2 | -11.9
53 | Cc1nnc(N2C[C@H](OCCCn3cccn3)[C@H]3OCCC[C@H]32)s1 | -20.4
54 | CNC(=O)c1cc2c(nc1NCC(C)C)CCN(C)CC2 | 49.9
55 | CCCn1nnc(NCc2ccc(-c3ccc(Br)cc3)o2)n1 | 50.3
56 | O=C(O)c1ccc2ccc(N3CCN(CC4CC4)CC3)n2c1 | 9.49
57 | Cc1cc(NCc2cccc(C#N)c2)ccc1C(=O)N(C)C | -4.66
58 | O=C([C@@H]1C[C@@H]2CCN(Cc3ccccn3)C[C@H]2O1)N1CCCO1 | -7.04
59 | Cn1cc(CN2C[C@@H]3COC[C@@H](C(=O)N4CCCCO4)[C@@H]3C2)cn1 | -30.5
60 | CN(C)c1ccc(CN2C[C@H]3CC[C@@H]2CN(C2CCOCC2)C3)cn1 | -33
61 | O=C(c1ncccn1)N1C[C@@H]2COC[C@]2(COCc2cccnc2)C1 | -13.2
62 | O=C1O[C@@H]2CN(c3ccncc3)C[C@@H]2N1CCCc1ccc(F)cc1 | -35.8
63 | CN(C)C(=O)COCC1C[C@@H]2OCCN(Cc3ccco3)[C@H]2C1 (some centres undefined) | -27.3
64 | CCOc1cc(/C=C/c2ncc(C(=O)O)s2)cc(Br)c1O | 59.8
65 | CSc1ccc2cc(CN(C)CCc3cn[nH]c3)c(=O)[nH]c2c1 | -13.1
66 | Cc1nc(C)c(CNC(=O)N2CCN(c3ccc(Cl)cn3)CC2)s1 | 14.6

Row | Compound | Percent Effect [%]
67 | O=C(c1cn2ccsc2n1)N1CCN(CC2CC2)[C@@H]2CS(=O)(=O)C[C@@H]21 | -4.84
68 | COCCN1CCc2cc(C(=O)N(C)C)c(NC(C)C)nc2CC1 | -2.98
69 | CN1CCS(=O)(=O)[C@@H]2CCN(C(=O)c3ccccc3)CC[C@@H]21 | -9.08
70 | Cc1cnn(CC2CN(Cc3nnc(C4CC4)o3)CCO2)c1 (centres undefined) | -7.17
71 | CC(O)CN1CCC(CNCc2cccc(C(N)=O)c2)CC1 (centres undefined) | 108
72 | CN1CCCC[C@@H]2[C@H]1[C@@H](c1ccccc1)CCN2C(=O)c1ccccc1 | -32
73 | Cn1cc(I)c(C(=O)NCCCn2cc(Br)cn2)n1 | 55
74 | Cc1c[nH]c(C(=O)N2C[C@H]3CC[C@@H]2CN(Cc2cscn2)C3)n1 | -15.7
75 | N#Cc1cccc(N2CCC3(CCC(=O)N(CCCO)C3)CC2)n1 | -0.0305
76 | CCn1c(SCC(=O)N2CCCC2)nc2cc(C)[nH]c2c1=O | 54.6
77 | Cc1nccc(N2CC[C@@H]3[C@@H](CCC(=O)N3CCc3ccccc3)C2)n1 | -11
78 | CC(=O)N1C[C@@H](c2ccsc2)[C@@H]2CN(CC3CCCCC3)CC[C@@H]21 | 18
79 | Cn1c(NCCC(=O)N2CCCC2)c(C#N)c(=O)n(C)c1=O | 1.71
80 | COc1ncccc1C(=O)N1CC[C@H]2C[C@@H](C)O[C@@H]2C1 | -30.1
81 | O=C(COCC1CC[C@H]2[C@H](CCN2c2ncccn2)O1)N1CCCC1 (some centres undefined) | 9.91
82 | CCN(CC)C(=O)c1ccc(CNc2cncc(-n3cccn3)n2)cc1 | -7.79
83 | Cc1noc(C)c1CN1CC[C@H]2C[C@@H](c3ccncn3)O[C@@H]2C1 | -34.7
84 | O=c1[nH]c(N2CCCCC2)nc2nccc(-c3ccc4c(c3)OCO4)c12 | -6.64
85 | COCCC(=O)N1C[C@H]2CN(Cc3cccnc3)C(=O)[C@H]2C1 | -37.5
86 | CCn1c(Cn2cncn2)nnc1C1CCN(C[C@H]2[C@@H]3CNC[C@@H]32)CC1 | -3.59
87 | COCCNc1nc2c(c(NCC3CCOC3)n1)CCNCC2 (centres undefined) | 89.6
88 | CCOc1cccc(NS(=O)(=O)c2cc(C)c(C(=O)O)s2)c1 | 33.3

Row | Compound | Percent Effect [%]
89 | O=C(C1CC(=O)N(c2ccccc2Br)C1)N1CCCCCC1 (centres undefined) | -11.4
90 | Cc1cccc(-c2ccc(C(=O)NCC3CCOC3)c(=O)[nH]2)c1 (centres undefined) | -6.84
91 | Cc1noc([C@]23COC[C@H]2CN(S(=O)(=O)C2CC2)C3)n1 | -31.1
92 | CN1CCN(C(=O)[C@H]2C[C@H]3[C@H](CCN3Cc3nccs3)O2)CC1 | -17.5
93 | COCCc1noc(-c2cn(CCc3ccccc3)nn2)n1 | 62.2
94 | CC[C@H](C)[C@H](N)C(=O)Nc1nc(-c2cnc(N3CCOCC3)nc2)cs1 | 36.7
95 | CC(=O)NCCNC(=O)c1sc(-c2ccc(Cl)s2)nc1C | 33.9
96 | O=C(N[C@H]1CN[C@H]2CCCO[C@H]21)c1ccno1 | -17
97 | CN(C)C(=O)c1cn[nH]c1C1(C)CCN(c2ncccn2)CC1 | 72.9
98 | CC(C)CNC(=O)N1CC[C@@H]2CN(Cc3cccnc3)S(=O)(=O)[C@@H]2CC1 | -16.3
99 | CC(C)OCc1ncn2c1CN(Cc1nccs1)CCC2 | 54.5
100 | Cc1csc2ncc(-c3ccnc(N4CCN(C)CC4)n3)c(=O)n12 | -27.4
101 | CCc1cnc(N2CC[C@H]3[C@@H]2CCC(=O)N3CC2CCOCC2)nc1 | 88.2
102 | C=Cn1ncc(CN2C[C@@H]3CCCN3C[C@@H]2CCSC)c1C | -1.08
103 | Cc1ccn2c(=O)cc(CSCC(=O)Nc3nnc(C(C)C)s3)nc2c1 | -42
104 | Cn1cncc1-c1nnc([C@H]2CCN(CC(C)(C)C)C2)o1 | 25.7
105 | COC(=O)c1sc2cccc(F)c2c1CNC(=O)C1CC1 | 1.9
106 | CCn1nnc(NCc2ccc(-c3ccc(Br)cc3)o2)n1 | 31.1
107 | O=c1[nH]c2cc3c(cc2cc1CN1CCCC1c1ccccn1)OCO3 (centres undefined) | 78.6
108 | Cc1ccnc(OC[C@@]23CCO[C@@H]2CCN(S(C)(=O)=O)C3)n1 | -29.2
109 | CCOCCC(=O)N1CCc2cccc(S(=O)(=O)N3CCOCC3)c2C1 | 59.9
